# Shown are actives, neighbours in structure and some others; about 0.9% of the full set was active somewhere.
# PPARg SRC-2 ag = agonists of PPARg-SRC-2 recruitment, primary screen, biochemical, HTS | Peroxisome proliferator-activated receptor gamma (Homo sapiens), P37231 | PPARgamma LBD-SRC-2 recruitment | activation, % at 8 µM | 200,000 compounds, 0.34% hits; in the data active = activation above about 22%
# Target sequence (P37231 whole entry, looked up, the tested form may be a part): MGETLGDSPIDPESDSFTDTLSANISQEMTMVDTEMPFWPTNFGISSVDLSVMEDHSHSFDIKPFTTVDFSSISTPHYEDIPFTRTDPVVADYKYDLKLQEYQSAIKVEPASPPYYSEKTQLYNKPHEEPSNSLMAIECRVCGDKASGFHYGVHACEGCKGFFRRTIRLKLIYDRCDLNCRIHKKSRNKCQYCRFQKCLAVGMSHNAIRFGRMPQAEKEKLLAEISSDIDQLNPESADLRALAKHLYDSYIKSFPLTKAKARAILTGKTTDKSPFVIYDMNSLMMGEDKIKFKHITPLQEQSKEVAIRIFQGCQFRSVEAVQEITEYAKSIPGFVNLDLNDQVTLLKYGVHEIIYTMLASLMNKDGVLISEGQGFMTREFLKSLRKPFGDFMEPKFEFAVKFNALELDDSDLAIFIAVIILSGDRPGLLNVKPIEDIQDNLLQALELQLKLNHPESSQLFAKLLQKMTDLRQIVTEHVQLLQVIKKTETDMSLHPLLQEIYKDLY
# PPARg SRC1 recr = PPARgamma agonists recruiting SRC-1 coactivator, primary screen, biochemical | 200,000 compounds, 0.41% hits | PPARgamma-SRC-1 coactivator recruitment biochemical assay | AID 631, 2007 | activation, % at 8 µM | Peroxisome proliferator-activated receptor gamma (Homo sapiens), P37231; in the data active = activation above about 19%
# TR-FRET SRC-2 ct = TR-FRET signal artefacts, primary screen, artefact control for PPARgamma SRC-2 agonist project, biochemical. TR-FRET artefact counter-screen; stronger effect = higher value. TR-FRET ratio at 8 µM. 200,000 compounds, 0.4% hits
# PPARg SRC-3 ag = PPARgamma agonists recruiting SRC-3 coactivator, primary screen, biochemical | Peroxisome proliferator-activated receptor gamma (Homo sapiens), P37231 | biochemical PPARgamma/SRC-3 coactivator recruitment assay | activation, % at 8 µM | 200,000 compounds, 0.26% hits | AID 731, 2007; in the data active = activation above about 23%
# SRC1 TRFRET art = TR-FRET detection interference compounds, primary screen, artefact control for PPARgamma SRC-1 recruitment agonists, biochemical, TR-FRET emission ratio. 99,000 compounds, 0.34% hits. TR-FRET ratio at 8 µM. AID 1051, 2008. TR-FRET detection artefact counter-screen; stronger effect = higher value; in the data active = TR-FRET ratio above about 2300
# SRC3 TRFRET art = TR-FRET detection interference compounds, artefact control for PPARgamma SRC-3 recruitment agonists, biochemical, TR-FRET ratio; TR-FRET artefact counter-screen, PPARgamma/SRC-3 format; stronger effect = higher value; TR-FRET ratio at 8 µM; 99,000 compounds, 0.39% hits; AID 1048, 2008
# PPARg SRC2 ag = agonists of PPARgamma SRC-2 coactivator recruitment, confirmation, biochemical, HTS; activation, % at 8 µM; biochemical SRC-2 recruitment by PPARgamma; 790 compounds, 52% hits; shares compounds with PPARg SRC-3 ag; in the data active = activation above about 22%
# PPARg SRC1 ag = PPARgamma agonists recruiting SRC-1 coactivator, confirmation, biochemical; shares compounds with PPARg SRC-3 ag; PPARgamma–SRC-1 coactivator recruitment biochemical assay; activation, % at 8 µM; 790 compounds, 43% hits; AID 1300, 2008; in the data active = activation above about 20%
# PPARg SRC3 conf = PPARgamma-driven SRC-3 coactivator recruitment agonists, confirmation, biochemical; shares compounds with PPARg SRC-3 ag; biochemical PPARgamma-SRC-3 coactivator recruitment, agonist mode; activation, % at 8 µM; 790 compounds, 29% hits; AID 1301, 2008; in the data active = activation above about 24%
# Hits are given with their value; i = inactive; nt = no result shown; ! = repeats disagree. Cut-off read from the data, not from the text of the source, unless noted: active = TR-FRET ratio above about 2000; inactive = the rest.
SMILES,PPARg SRC-2 ag,PPARg SRC1 recr,TR-FRET SRC-2 ct,PPARg SRC-3 ag,SRC1 TRFRET art,SRC3 TRFRET art,PPARg SRC2 ag,PPARg SRC1 ag,PPARg SRC3 conf
Cc1cc(SCC(=O)N2CCCC2)nc2ccccc12,i,i,i,i,nt,nt,nt,nt,nt
CC(C)CCN1CCN(Cc2ccc(Oc3ncccn3)cc2)CC1CCO (stereo unspecified),i,i,i,i,i,i,nt,nt,nt
O=C(Nc1cc(C(F)(F)F)ccc1N1CCCC1)c1ccc2c(c1)OCO2,i,i,i,i,nt,nt,nt,nt,nt
Cc1nc2ccc(NC(=O)CCS(=O)(=O)c3ccccc3)cc2s1,i,i,i,i,i,i,nt,nt,nt
Cc1ccc(C)c(S(=O)(=O)N2CC(=O)N(CCc3ccccc3)C(=O)C2)c1,i,i,i,i,i,i,nt,nt,nt
COC(=O)Cc1c(C)c2ccc(OC(=O)c3ccccc3)cc2oc1=O,i,i,i,i,nt,nt,nt,nt,nt
Cc1ccnc(SCC(=O)N2CCN(c3ccccc3)CC2)n1,i,i,i,i,nt,nt,nt,nt,nt
CCc1cc(=O)oc2cc(C)cc(O)c12,41.6,37.0,2296,50.0,nt,nt,40.2,27.3,27.2
O=C1CCC(=O)N1c1ccc(-c2nc3ccccc3s2)cc1,25,28,i,i,i,i,i,i,i
Cc1ccc2nc(N3C(=O)C(O)=C(C(=O)c4cc5ccccc5o4)C3c3cccs3)sc2c1 (stereo unspecified),i,29.6,i,30.2,nt,nt,i,i,i
CCn1c(=O)cc(SCC(=O)N2CCN(c3ccccc3F)CC2)c2ccccc21,42,30,2381,34,nt,nt,36,23,24
O=C(c1ccccc1)c1sc(N2CCCCCC2)nc1-c1ccccc1,i,19,i,i,nt,nt,i,i,i
O=C(O)CCC(=O)Nc1cccc(C(=O)Nc2ccc(Br)cc2)c1,i,i,i,i,i,i,nt,nt,nt
CSc1nc(SCC(=O)NCc2ccco2)c2c3c(sc2n1)COC(C)(C)C3,i,i,i,i,i,i,nt,nt,nt
Cc1ccc(Cl)cc1-c1ccc(C=Nc2ccc(N3CCOCC3)cc2)o1,37.0,32.8,2256,27.0,2713,2494,47.3,34.2,27.8
COc1ccc(-c2c3c(nc4sc(C(=O)Nc5ccccc5)c(N)c24)CCC3)cc1,25.6,i,i,26.7,nt,nt,33.2,19.8,i
Cn1c(=S)[nH]c2scc(-c3cccs3)c2c1=O,42.3,50.4,2702,26.7,3197,2495,57.4,41.4,36.5
Cc1ccccc1C1C2=C(Nc3[nH]n(-c4ccccc4)c(=O)c31)c1ccccc1C2=O (stereo unspecified),i,22.8,i,34.7,i,i,23.4,29.6,35.5
Cc1cc2cc(CNC(=O)c3ccc(S(=O)(=O)N4CCCC4)cc3)ccc2n1C,83.5,60.5,5041,88.2,nt,nt,100.1,84.3,59.0
O=C(CNCC1CCCO1)Nc1ccc([N+](=O)[O-])cc1C(=O)Nc1ccccc1F (stereo unspecified),i,i,i,i,i,i,nt,nt,nt
COCCNC(=O)CSc1c2c(nc3ccc(Cl)cc13)CCCC2,31,39,2154,i,2521,2446,i,i,i
Cc1nn(CC(=O)O)c(=O)c2ccccc12,i,i,i,i,nt,nt,nt,nt,nt
COC(=O)Cc1c(C)c2c(O)cc(C)cc2oc1=O,29.7,20.0,2058,35.3,nt,nt,27.2,20.6,i

# Screens (PubChem)
